Reference: PubChem BioAssay (NCATS)
Results filed as inconclusive are left out. The source made the active and inactive calls. Calls come from the whole dose curve; as a rule, active = well fitted cell-killing curve with a large enough effect; inconclusive = small, poorly fitted or top-dose-only effect, or effect the other way; inactive = flat fitted curve, though single readings scatter.

Tests used:
Assay in all cases: Primary qHTS to identify gynecologic anti-cancer compounds using libraries of approved drugs and bioactive compounds (AID 1345084); note: nearly all actives have a fitted effect of over 55% in size
CASKI = conditions: Gynecologic cancer cell panel viability, ATPlite luminescence, 48 h; series mostly up to 57.5 µM
Summary of the method: (§1)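 Measured: luminescence after ATPlite addition (15 min, RT). Exposure: 48 h, 37 C, 5% CO2.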

Es-2 = conditions: Gynecologic cancer cell panel viability, ATPlite luminescence, 48 h; series mostly up to 57.5 µM
Summary of the method: as §1

HeLa = conditions: Gynecologic cancer cell panel viability, ATPlite luminescence, 48 h; series mostly up to 57.5 µM
Summary of the method: as §1

Hek293T = conditions: Gynecologic cancer cell panel viability, ATPlite luminescence, 48 h, control line for the selectivity index; series mostly up to 57.5 µM
Summary of the method: as §1

JEG-3 = conditions: Gynecologic cancer cell panel viability, ATPlite luminescence, 48 h; series mostly up to 57.5 µM
Summary of the method: as §1

OV90 = conditions: Gynecologic cancer cell panel viability, ATPlite luminescence, 48 h; series mostly up to 57.5 µM
Summary of the method: as §1

PA-1 = conditions: Gynecologic cancer cell panel viability, ATPlite luminescence, 48 h; series mostly up to 57.5 µM
Summary of the method: as §1

SKOV3 = conditions: Gynecologic cancer cell panel viability, ATPlite luminescence, 48 h; series mostly up to 57.5 µM
Summary of the method: as §1

Tov-21-G = conditions: Gynecologic cancer cell panel viability, ATPlite luminescence, 48 h; series mostly up to 57.5 µM
Summary of the method: as §1

Tov112D = conditions: Gynecologic cancer cell panel viability, ATPlite luminescence, 48 h; series mostly up to 57.5 µM
Summary of the method: as §1

Measured: Potency

N[C@H](C(=O)O)[C@@H](O)c1ccc(O)c(O)c1
inactive: CASKI | Es-2 | HeLa | Hek293T | JEG-3 | OV90 | PA-1 | SKOV3 | Tov-21-G | Tov112D

NCCNC(=O)c1ccc(Cl)cn1
inactive: CASKI | Es-2 | HeLa | Hek293T | JEG-3 | OV90 | PA-1 | SKOV3 | Tov-21-G | Tov112D

CCC1NC(=O)c2cc(S(N)(=O)=O)c(Cl)cc2N1 (centres undefined)
inactive: CASKI | Es-2 | HeLa | Hek293T | JEG-3 | OV90 | PA-1 | SKOV3 | Tov-21-G | Tov112D

O=C(CCN1CCN2CCCC2C1)N1c2ccccc2Sc2ccc(Cl)cc21 (centres undefined)
inactive: CASKI | Es-2 | HeLa | Hek293T | JEG-3 | OV90 | PA-1 | SKOV3 | Tov-21-G | Tov112D

CC1(C)OC[C@@H]2O[C@@]3(C(=O)O)OC(C)(C)O[C@H]3[C@@H]2O1
inactive: CASKI | Es-2 | HeLa | Hek293T | JEG-3 | OV90 | PA-1 | SKOV3 | Tov-21-G | Tov112D

c1ccc(CC2=NCCN2)cc1
inactive: CASKI | Es-2 | HeLa | Hek293T | JEG-3 | OV90 | PA-1 | SKOV3 | Tov-21-G | Tov112D

O=C(O)CCC(=O)Nc1ccc(S(=O)(=O)Nc2nccs2)cc1
inactive: CASKI | Es-2 | HeLa | Hek293T | JEG-3 | OV90 | PA-1 | SKOV3 | Tov-21-G | Tov112D

Cc1cc2c(OCC(CNC(C)(C)C)OC(=O)c3ccccc3)cccc2[nH]1 (centres undefined)
inactive: CASKI | Es-2 | HeLa | Hek293T | JEG-3 | OV90 | PA-1 | SKOV3 | Tov-21-G | Tov112D

CC(=O)NC(=O)c1ccccc1O
inactive: CASKI | Es-2 | HeLa | Hek293T | JEG-3 | OV90 | PA-1 | Tov-21-G | Tov112D

O=C(O)c1ccc(S(=O)(=O)N(Cl)Cl)cc1
inactive: CASKI | Es-2 | HeLa | Hek293T | JEG-3 | OV90 | PA-1 | SKOV3 | Tov-21-G | Tov112D

C[N+]1(C)CCC(=C(c2ccccc2)c2ccccc2)CC1
inactive: CASKI | Es-2 | HeLa | Hek293T | JEG-3 | OV90 | PA-1 | SKOV3 | Tov-21-G | Tov112D

C#C[C@]1(O)CC[C@H]2[C@@H]3CCc4cc(OC)ccc4[C@H]3CC[C@@]21C
inactive: CASKI | Es-2 | HeLa | Hek293T | JEG-3 | OV90 | PA-1 | SKOV3 | Tov-21-G | Tov112D

CN(CCCN1c2ccccc2CCc2ccccc21)CC(=O)c1ccc(Cl)cc1
inactive: CASKI | Es-2 | HeLa | Hek293T | JEG-3 | OV90 | PA-1 | SKOV3 | Tov-21-G | Tov112D

N#CCC(=O)NN
inactive: CASKI | Es-2 | HeLa | Hek293T | JEG-3 | OV90 | PA-1 | SKOV3 | Tov-21-G | Tov112D

CCCCCCCCCCCCSCCOCCO
inactive: CASKI | Es-2 | HeLa | Hek293T | JEG-3 | OV90 | PA-1 | SKOV3 | Tov-21-G | Tov112D

C[C@@H](O)[C@H]1C(=O)N2C(C(=O)O)=C([C@H]3CCCO3)S[C@H]12
inactive: CASKI | Es-2 | HeLa | Hek293T | JEG-3 | OV90 | PA-1 | SKOV3 | Tov-21-G | Tov112D

CCOc1ccccc1C(N)=O
inactive: CASKI | Es-2 | HeLa | Hek293T | JEG-3 | OV90 | PA-1 | SKOV3 | Tov-21-G | Tov112D

NCc1ccccc1Sc1ccccc1CO
inactive: CASKI | Es-2 | HeLa | Hek293T | JEG-3 | OV90 | PA-1 | SKOV3 | Tov-21-G | Tov112D

CCCCCCCCCCCCCCC[C@H](O)[C@@H](N)CO
inactive: CASKI | Es-2 | HeLa | Hek293T | JEG-3 | OV90 | PA-1 | SKOV3 | Tov-21-G | Tov112D

OC[C@H]1O[C@@H](Oc2ccc(O)cc2)[C@H](O)[C@@H](O)[C@@H]1O
inactive: CASKI | Es-2 | HeLa | Hek293T | JEG-3 | OV90 | PA-1 | SKOV3 | Tov-21-G | Tov112D

CC(=O)Nc1ccc(OC(=O)c2ccccc2OC(C)=O)cc1
inactive: CASKI | Es-2 | HeLa | Hek293T | JEG-3 | OV90 | PA-1 | SKOV3 | Tov-21-G | Tov112D

CN(C)CCOC(=O)C(c1ccccc1)C1(O)CCCC1 (centres undefined)
inactive: CASKI | Es-2 | HeLa | Hek293T | JEG-3 | OV90 | PA-1 | SKOV3 | Tov-21-G | Tov112D
